From PubChem BioAssay AID651739 (Broad Institute, 2012)
Screen size: about 5,600 compounds; about 4,100 (73%) were called active. Inconclusive results (about 4%) are left out.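 Rule for the calls: active = mean replicate inhibition above about 95% and at least 55% of replicates individually reaching it (limit read from the data); inconclusive = only one of the two criteria is met; inactive = neither criterion is met.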 The set was probably picked from earlier hits. A selection follows.

assay: blockers of Trypanosoma cruzi growth in host cells – cell-based, NIH3T3 host, beta-gal parasite, luminescence, cherry-pick, confirmation (AID 651739); details: T. cruzi beta-gal in NIH3T3, GalScreen luminescence, 90 h; at 8.35 µM; hits give high values

SMILES	inhibition
C[C@H]1CN([C@@H](C)CO)C(=O)c2cc(NC(=O)Nc3ccc4c(c3)OCO4)ccc2O[C@@H]1CN(C)Cc1ccc(Oc2ccccc2)cc1	103% (active)
O=C(c1cccc(F)c1)N1CC[C@@H]2[C@@H](CO)Nc3ccc(C#Cc4cccc(F)c4)cc3[C@@H]21	106% (active)
C[C@H](CO)N1C[C@H](C)[C@@H](CN(C)S(=O)(=O)c2cccc(F)c2)OCc2ccccc2-c2c(n(C)c3ccccc23)C1=O	99.6% (active)
O=C(C1CC1)N1CCCCN2[C@H](CO)[C@H](c3ccc(-c4cccc(F)c4)cc3)[C@H]2C1	99.1% (active)
N#C[C@@H]1[C@H](c2ccc(C#Cc3cccc(F)c3)cc2)[C@@H](CO)N1C(=O)C1CCCC1	103% (active)
CC(=O)N1CC[C@@H]2[C@H](CO)Nc3ccc(C#Cc4ccccc4F)cc3[C@@H]21	70.2% (inactive)
C[C@@H]1CN([C@H](C)CO)S(=O)(=O)c2ccc(C3=CCCC3)cc2O[C@H]1CN(C)Cc1ccccc1F	99.3% (active)
Cc1ccc(S(=O)(=O)N(C)C[C@H]2OCCCC[C@H](C)Oc3ccc(NC(=O)Cc4ccccc4)cc3C(=O)N([C@@H](C)CO)C[C@@H]2C)cc1	110% (active)
C[C@H]1CCCCO[C@H](CN(C)Cc2ccccc2)[C@@H](C)CN([C@@H](C)CO)C(=O)c2cc(NC(=O)c3ccccc3)ccc2O1	113% (active)
C[C@@H]1CCCCO[C@@H](CN(C)Cc2ccccc2)[C@H](C)CN([C@H](C)CO)C(=O)c2cc(NC(=O)Nc3cccc4ccccc34)ccc2O1	96.4% (active)
CCc1cnc(N2[C@H](C#N)[C@H](c3ccc(C4=CCCC4)cc3)[C@@H]2CO)s1	106% (active)
CC(C)CC#Cc1cnc2c(c1)C(=O)N([C@@H](C)CO)C[C@@H](C)[C@H](CN(C)C(=O)Cc1ccncc1)O2	76.3% (inactive)
C[C@H](O)C#Cc1ccc([C@@H]2[C@H]3CN(S(=O)(=O)c4ccccc4)CCCCN3[C@H]2CO)cc1	32.8% (inactive)
O=S(=O)(c1ccccc1)N1CC[C@@H]2[C@@H](CO)Nc3ccc(-c4ccccc4F)cc3[C@@H]21	103% (active)
Cc1ccc(S(=O)(=O)N(C)C[C@@H]2Oc3c(NC(=O)c4nc5ccccc5s4)cccc3C(=O)N([C@H](C)CO)C[C@@H]2C)cc1	95.2% (active)
COc1ccc(S(=O)(=O)Nc2ccc3c(c2)C(=O)N([C@@H](C)CO)C[C@H](C)[C@H](CN(C)Cc2ccc(C(F)(F)F)cc2)O3)cc1	104% (active)
C[C@@H]1CN([C@@H](C)CO)S(=O)(=O)c2ccc(-c3ccncc3)cc2O[C@@H]1CN(C)C(=O)Nc1ccc(F)cc1	100% (active)
C[C@@H]1CCCCO[C@@H](CN(C)C(=O)Nc2ccc(F)cc2)[C@H](C)CN([C@H](C)CO)C(=O)c2cc(NC(=O)Nc3cccc4ccccc34)ccc2O1	114% (active)
O=C(NCC1CCCCC1)[C@H]1[C@H](CO)[C@H]2Cn3c(cccc3=O)[C@H]2N1C(=O)CC1CC1	43% (inactive)
O=C(c1ccccc1F)N1C[C@H]2[C@@H](c3ccccc31)[C@@H](CO)N2C(=O)c1ccc(F)cc1	46.6% (inactive)
O=C(c1ccc(F)cc1)N1CCCCN2[C@H](C1)[C@@H](c1ccc(C#CC3(O)CCCC3)cc1)[C@@H]2CO	45.9% (inactive)

SMILES	inhibition
C[C@H](CO)N1C[C@H](C)[C@@H](CN(C)Cc2ccc(C(=O)Nc3ccccc3N)cc2)Oc2c(NC(=O)c3ccc(-c4nccs4)cc3)cccc2C1=O	99.3% (active)
Cc1ccc(S(=O)(=O)Nc2ccc3c(c2)C(=O)N([C@H](C)CO)C[C@H](C)[C@H](CN(C)Cc2ccc(Cl)c(Cl)c2)O3)cc1	102% (active)
O=C(C[C@@H]1C[C@H]2c3cc(NC(=O)C4CCC4)ccc3O[C@H]2[C@@H](CO)O1)NCc1ccc2c(c1)OCO2	12.6% (inactive)
COc1ccccc1NC(=O)N1CCCCN2[C@H](C1)[C@H](c1ccc(-c3ccccc3)cc1)[C@@H]2CO	109% (active)
O=C(Nc1ccc2c(c1)[C@@H]1C[C@H](CC(=O)N3CCOCC3)O[C@@H](CO)[C@@H]1O2)c1ccc2c(c1)OCO2	13.5% (inactive)
CNC[C@H]1OCCCC[C@@H](C)Oc2ccc(NS(C)(=O)=O)cc2C(=O)N([C@H](C)CO)C[C@H]1C	-10.3% (inactive)
C[C@H](CO)N1C[C@H](C)[C@H](CN(C)Cc2ccncc2)Oc2cc(-c3ccncc3)ccc2S1(=O)=O	92.9% (inactive)
O=C(c1cccc(F)c1)N1CCCCN2[C@H](CO)[C@H](c3ccc(-c4ccncc4)cc3)[C@H]2C1	95.2% (active)
C[C@H](CO)N1C[C@H](C)[C@H](CN(C)S(=O)(=O)c2cccc(F)c2)Oc2ncc(/C=C/c3ccccc3)cc2C1=O	102% (active)
C[C@@H]1CN([C@@H](C)CO)S(=O)(=O)c2ccc(C#CCN(C)C)cc2O[C@H]1CN(C)C(=O)C1CC1	110% (active)
N#Cc1cccc(-c2ccc([C@H]3[C@H](CO)N4CCCCN(C(=O)Nc5cccc(F)c5)C[C@@H]34)cc2)c1	94.2% (inactive)
COc1ccccc1C#Cc1ccc([C@@H]2[C@H](CO)N3CCCCN(C(=O)C4CCCC4)C[C@@H]23)cc1	99.8% (active)
COc1ccc(-c2ccc([C@H]3[C@H]4CN(C(=O)c5ccc6c(c5)OCO6)CCCCN4[C@H]3CO)cc2)cc1	106% (active)
Cc1ccc(S(=O)(=O)N(C)C[C@@H]2OCCCC[C@@H](C)Oc3ccc(NS(=O)(=O)c4ccc(F)cc4)cc3C(=O)N([C@H](C)CO)C[C@H]2C)cc1	97.7% (active)
COc1ccc(S(=O)(=O)N2CCCCN3[C@H](CO)[C@@H](c4ccc(C#CC(C)C)cc4)[C@H]3C2)cc1	109% (active)
COc1cccc(S(=O)(=O)N2CCCCN3[C@H](CO)[C@H](c4ccc(C#CC5CC5)cc4)[C@H]3C2)c1	105% (active)
CN(C)C(=O)c1ccc(-c2ccc3c(c2)[C@H]2[C@H](CCN2C(=O)c2ccc4c(c2)OCO4)[C@H](CO)N3)cc1	100% (active)
C[C@@H]1CCCCO[C@H](CN(C)Cc2ccc(Cl)c(Cl)c2)[C@H](C)CN([C@@H](C)CO)C(=O)c2cc(NC(=O)C3CCCCC3)ccc2O1	97.4% (active)
C[C@@H]1CCCCO[C@H](CN(C)C(=O)NC2CCCCC2)[C@H](C)CN([C@H](C)CO)C(=O)c2cc(NC(=O)Nc3ccc(F)cc3)ccc2O1	97.3% (active)
COCC(=O)N(C)C[C@@H]1Oc2ncc(C#Cc3ccccc3OC)cc2C(=O)N([C@@H](C)CO)C[C@H]1C	109% (active)
CC(C)(C)[S@@](=O)N1Cc2cc(C(=O)NCc3ccc4c(c3)OCO4)nc(-c3cccc(-c4ccccc4)c3)c2[C@H]1CCO	105% (active)

SMILES	inhibition
O=C(c1cnccn1)N1CC[C@@H]2[C@H](CO)Nc3ccc(-c4cccc(F)c4)cc3[C@@H]21	109% (active)
O=C(c1cccnc1)N1CCCCN2[C@@H](CO)[C@H](c3ccc(C#Cc4ccccc4)cc3)[C@@H]2C1	112% (active)
C[C@H]1CN([C@@H](C)CO)S(=O)(=O)c2ccc(C#CC3CCCC3)cc2O[C@H]1CN(C)C(=O)Cc1ccncc1	110% (active)
Cc1ccc(-c2ccc3c(c2)O[C@H](CN(C)C)[C@@H](C)CN([C@H](C)CO)S3(=O)=O)cc1	88% (inactive)
C[C@@H]1CN([C@@H](C)CO)C(=O)c2cc(NC(=O)Nc3cccc4ccccc34)ccc2O[C@H]1CN(C)Cc1ccc(Oc2ccccc2)cc1	103% (active)
CC(C)(O)C#Cc1ccc([C@@H]2[C@H](CO)N3CCCCN(C(=O)c4cccc(F)c4)C[C@@H]23)cc1	76.7% (inactive)
CCC(=O)N(C)C[C@@H]1Oc2cc(C#CCN(C)C)ccc2S(=O)(=O)N([C@H](C)CO)C[C@H]1C	98.5% (active)
O=C(Nc1cc(F)ccc1F)N1CCCCN2[C@H](CO)[C@@H](c3ccc(-c4cncnc4)cc3)[C@H]2C1	55.4% (inactive)
O=C(Cc1ccccc1)N1CC[C@H]2[C@H](CO)Nc3ccc(-c4ccccc4F)cc3[C@H]21	103% (active)
O=C(Nc1ccc(-c2ccccc2)cc1)[C@H]1[C@H](CO)[C@H]2Cn3c(cccc3=O)[C@H]2N1CC1CC1	101% (active)
CCCNC(=O)N1[C@@H]2c3cccc(=O)n3C[C@H]1[C@H](CO)[C@H]2C(=O)NCC(F)(F)F	21.5% (inactive)
COc1ccccc1C#Cc1ccc([C@H]2[C@H](CO)N3CCCCN(C(=O)C4CCC4)C[C@@H]23)cc1	114% (active)
CCC(=O)N1CC[C@@H]2[C@@H](CO)N(C)c3ccc(-c4ccc(F)cc4)cc3[C@@H]21	102% (active)
N#C[C@@H]1[C@@H](c2ccccc2)[C@@H](CO)N1C(=O)Cc1ccccc1	78.3% (inactive)
CCCC#Cc1ccc2c(c1)O[C@@H](CN(C)C(=O)c1ccccc1F)[C@H](C)CN([C@H](C)CO)S2(=O)=O	105% (active)
O=C(Nc1ccccc1)N1CCCCN2[C@H](CO)[C@@H](c3ccc(C#Cc4ccccn4)cc3)[C@H]2C1	90% (inactive)
CC(=O)NC[C@@H]1[C@@H](c2ccc(-c3ccccc3F)cc2)[C@@H](CO)N1C(=O)C1CC1	15.9% (inactive)
Cc1ccc(-c2ccc([C@H]3[C@H](CO)N4CCCCN(Cc5cncnc5)C[C@@H]34)cc2)cc1	102% (active)
C[C@@H]1CN([C@@H](C)CO)C(=O)c2cc(C#Cc3ccccc3)cnc2O[C@H]1CN(C)C(=O)c1ccccn1	101% (active)
